“And” between values parts separate entries of the source, which are not always exact repeats. Identical values can stand only once. Results filed as inconclusive are left out. For part of these data: Entries with a potency or affinity are not part of this list. The source made the active and inactive calls.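 How the source made its calls, unless noted: active means luciferase signal above three times the same-plate solvent-only control wells; inactive means the rest.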
What was measured:
[1] = biological target: Mitogen-activated protein kinase 7 (Homo sapiens) (UniProt Q13164); experiment: ERK5 transactivation activators in reporter cells, primary screen, cell-based, HTS (AID 1508626); conditions: HeLa Gal4-ERK5 transactivation, 18 h, at 5 µM, stronger effect = higher value;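 further: luciferase driven by Gal4-ERK5 fusion binding five Gal4 sites before minimal TATA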
[2] = suppressors of polyQ aggregation in yeast, 75Q-TubU reporter (AID 1593); conditions: Yeast 75Q polyglutamine aggregation reporter
[3] = rescue of polyQ-huntingtin neuronal dysfunction in worms, whole organism, C. elegans mechanosensory neurons, N-terminal huntingtin (AID 1599); conditions: touch response, stronger effect = higher value
[4] = inhibitors of mitochondrial cytochrome c release, biochemical, purified mitochondria (AID 1603); conditions: stronger effect = lower value;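 further: mouse liver mitochondria challenged with calcium chloride; signal normalized to the plate average as 100%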
[5] = inhibitors of polyQ protein aggregation (AID 1604); conditions: polyglutamine-induced protein aggregation inhibition assay; stronger effect = higher value; tested at 2.5 µM
[6] = enhancers of glutamate uptake in motor neurons, MN-1 cell line (AID 1612); conditions: MN-1 motor neuron cells, stronger effect = higher value;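 further: tested at 1 µM final; 0% = mean of DMSO vehicle wells on each plate; positive means more glutamate uptake than control and negative means less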
[7] = reducers of polyQ inclusions in PC12 cells, cell-based, NGF-treated PC12, GFPQ80 (AID 1614); conditions: PC12 NGF-treated GFP-polyQ80 inclusion reduction;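 further: lower means fewer inclusions and 0 means no inclusions at all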
[8] = suppressors of polyglutamine aggregation in yeast, 75Q-TubH (AID 1616); conditions: S. cerevisiae 75Q-TubH polyglutamine aggregation suppression; stronger effect = higher value
[9] = growth inhibition of DIPG glioma cells, dose response, cell-based, SU-DIPG-IV, MIPE4.0, CellTiter-Glo, qHTS (AID 1347063; cut-off not given, nearly all actives have AC50 up to about 30 µM;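 further: compound exposure lasted 48 hours before the viability readout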); conditions: SU-DIPG-IV viability, CellTiter-Glo ATP luminescence
[10] = viability loss in pontine glioma line – cell-based, SU-DIPG-XXV, MIPE5.0, CellTiter-Glo, qHTS, dose response (AID 1347065; cut-off not given, nearly all actives have AC50 up to about 26 µM;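 further: cells exposed to compound for 48 hours before ATP readout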); conditions: CellTiter-Glo ATP luminescence

Mitogen-activated protein kinase 7 (Homo sapiens), sequence (Q13164 whole entry, looked up, the tested form may be a part): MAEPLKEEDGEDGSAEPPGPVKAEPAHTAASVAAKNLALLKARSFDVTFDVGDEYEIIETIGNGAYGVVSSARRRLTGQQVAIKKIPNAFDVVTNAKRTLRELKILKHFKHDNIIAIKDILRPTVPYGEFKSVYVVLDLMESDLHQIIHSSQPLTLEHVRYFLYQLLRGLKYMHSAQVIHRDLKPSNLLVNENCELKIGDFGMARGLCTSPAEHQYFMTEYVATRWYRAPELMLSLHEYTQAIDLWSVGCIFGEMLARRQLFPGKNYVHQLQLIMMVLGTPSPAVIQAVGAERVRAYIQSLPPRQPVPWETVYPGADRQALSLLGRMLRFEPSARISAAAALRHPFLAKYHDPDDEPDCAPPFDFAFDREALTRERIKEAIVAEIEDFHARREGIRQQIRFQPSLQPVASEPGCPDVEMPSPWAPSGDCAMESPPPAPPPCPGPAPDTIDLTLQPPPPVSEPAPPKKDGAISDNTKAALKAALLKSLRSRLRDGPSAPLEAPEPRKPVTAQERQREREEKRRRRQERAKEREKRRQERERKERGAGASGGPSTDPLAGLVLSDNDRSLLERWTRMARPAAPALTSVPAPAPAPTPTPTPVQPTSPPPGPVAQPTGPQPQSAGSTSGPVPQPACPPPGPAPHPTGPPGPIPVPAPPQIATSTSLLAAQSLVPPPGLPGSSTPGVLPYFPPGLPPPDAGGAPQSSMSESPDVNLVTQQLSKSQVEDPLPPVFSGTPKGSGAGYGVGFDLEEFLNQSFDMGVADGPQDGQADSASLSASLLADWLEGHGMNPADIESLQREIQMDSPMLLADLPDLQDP

With `CC(=O)OCC(=O)[C@@]1(O)CCC2C3CCC4=CC(=O)C=C[C@]4(C)[C@@]3(F)[C@@H](O)C[C@@]21C` (some centres not stated) the luciferase signal [1] was 76 AU (inactive).
With `O=S(=O)(O)c1cc(N=C=S)ccc1/C=C/c1ccc(N=C=S)cc1S(=O)(=O)O` the luciferase signal [1] was 52 AU (inactive).
In the case of `O=c1cc(-c2ccccc2)oc2cccc(O)c12`, the luciferase signal [1] is reported as 104 AU (inactive).
For `C=CCS(=O)C[C@H](N)C(=O)O` (some centres not stated), the luciferase signal [1] was 128 AU (inactive).
For `COc1ccc(/C=C/C(=O)O)cc1OC`, the luciferase signal [1] was 52 AU (inactive) and 80 AU (inactive).
For `CCCCCCCCCCCCCCCC(=O)OCC(O)CO` (configuration not stated), the luciferase signal [1] was 72 AU (inactive).
With `CC(=O)O[C@@H]1CC2C(C)(C)C(=O)C3OC3[C@]2(C)C2CC[C@@]3(C)[C@H](c4ccoc4)OC(=O)C4OC43[C@@]21C` (some centres not stated) the luciferase signal [1] was 4 AU (inactive).
In the case of `CC(C)c1ccc2c(c1)CCC1C(C)(C(N)=O)CCCC21C` (configuration not stated), the luciferase signal [1] is reported as 64 AU (inactive).
For `CN(C)CC(=O)OC[C@@H](O)[C@@H](O)[C@H](O)[C@@H](O)C(=O)O`, the luciferase signal [1] was 36 AU (inactive).
With `COc1ccc(-c2cc(=O)c3c(O)c(OC)c(OC)c(OC)c3o2)cc1OC` the luciferase signal [1] was 112 AU (inactive).
In the case of `CNc1ccccc1C(=O)N1CCc2c([nH]c3ccccc23)C1=O`, the luciferase signal [1] is reported as 56 AU (inactive).
In the case of `CC(=O)Oc1cc(OC(C)=O)c2c(c1)O[C@H](c1ccc(OC(C)=O)c(OC(C)=O)c1)[C@@H](OC(C)=O)C2`, the luciferase signal [1] is reported as 16 AU (inactive).
With `COc1ccc(/C=C/C(=O)c2cc(O)ccc2O)cc1` the luciferase signal [1] was 80 AU (inactive).
In the case of `C=C[C@@H](C1=CC(=O)C(OC)=C(OC)C1=O)c1ccccc1`, the luciferase signal [1] is reported as 136 AU (inactive).
For `COc1ccc(-c2oc3cc(OC)c(OC)c(OC)c3c(=O)c2OC)cc1OC`, the luciferase signal [1] was 32 AU (inactive).
With `CCCc1cc(OC)c2c(c1)OCO2` the luciferase signal [1] was 216 AU (inactive).
For `O=C1C=CC(=O)c2c(O)c(Cl)c(Cl)c(O)c21`, the luciferase signal [1] was 12 AU (inactive).
With `CC(=O)O[C@H]1C[C@@H](OC(C)=O)C(C)(C)C2C[C@@H](O)[C@]3(C)C(CC[C@@]4(C)[C@H](c5ccoc5)OC(=O)[C@H]5O[C@]543)[C@]21C` (some centres not stated) the luciferase signal [1] was 28 AU (inactive).
Compound `COc1ccc(-c2cc(=O)c3c(O)cc(O[C@@H]4O[C@H](CO[C@H]5O[C@H](C)[C@@H](O)[C@H](O)[C@@H]5O)[C@@H](O)[C@H](O)[C@H]4O)cc3o2)cc1O` has a score [2] of 2.29, a rescue above control [3] of -9.51 and a cytochrome c release ratio [4] of 0.94. The inhibition of aggregation [5] was 75%, the glutamate uptake change [6] was 6.61% and the inclusion score [7] was 2. The aggregation suppression score [8] was 1.82.
For `COC1=CC(C)[C@@H]2C[C@H]3OC(=O)C[C@H]4C(C)=C(OC)C(=O)C([C@@]34C)[C@@]2(C)C1=O` (some centres not stated), the score [2] was 1.3, the rescue above control [3] was -7.37 and the cytochrome c release ratio [4] was 0.85. For the same compound, the inhibition of aggregation [5] was -1.96%, the glutamate uptake change [6] was 12.8% and the inclusion score [7] was 2. The aggregation suppression score [8] was 1.57.
In the case of `CCN(c1ccccc1)c1cc(NC)[n+](C)c(C)n1`, the outcome [9] is reported as “inactive” and the outcome [10] is reported as “inactive”.
Work on `CC(C)(C)NC[C@@H](O)COc1nsnc1N1CCOCC1` yielded a score [2] of 1.66, a rescue above control [3] of -14.1 and a cytochrome c release ratio [4] of 1.02. The inhibition of aggregation [5] was -23.4%, the glutamate uptake change [6] was 14.7% and the inclusion score [7] was 2. It also gave an aggregation suppression score [8] of 1.29.
Work on `CC(=O)N[C@@H]1[C@@H](C(O)[C@H](O)CO)O[C@](O)(C(=O)O)C[C@@H]1O` (some centres not stated) yielded a score [2] of 1.07, a rescue above control [3] of -7.75 and a cytochrome c release ratio [4] of 0.26. The inhibition of aggregation [5] was -20.4%, the glutamate uptake change [6] was 11.8% and the inclusion score [7] was 2. It also gave an aggregation suppression score [8] of 0.464.
In the case of `Nc1ccn(C2O[C@H](CO)[C@@H](O)[C@H]2O)c(=O)n1` (some centres not stated), the score [2] is reported as 1.09, the rescue above control [3] is reported as -6.6 and the cytochrome c release ratio [4] is reported as 1.18. It also gave an inhibition of aggregation [5] of 63.9%, a glutamate uptake change [6] of 6.93% and an inclusion score [7] of 2. It also gave an aggregation suppression score [8] of 1.06.
Work on `CC(=O)Oc1ccc2c(c1)CCC1C2CC[C@@]2(C)C1CC[C@@H]2OC(C)=O` (some centres not stated) yielded a score [2] of -0.45, a rescue above control [3] of 6.23 and a cytochrome c release ratio [4] of 1. For the same compound, the inhibition of aggregation [5] was 65.2%, the glutamate uptake change [6] was -3% and the aggregation suppression score [8] was 0.34.
`CC1(C)C2CC[C@]3(C)C(C(=O)C=C4[C@@H]5C[C@@](C)(C(=O)O)CC[C@]5(C)CC[C@]43C)[C@@]2(C)CC[C@@H]1O` (some centres not stated) showed a score [2] of 2.09, a rescue above control [3] of 12 and a cytochrome c release ratio [4] of 0.78. For the same compound, the inhibition of aggregation [5] was 25.7%, the glutamate uptake change [6] was -84.4% and the aggregation suppression score [8] was 1.4.
In the case of `CC(C)CC(NC(=O)CCN)C(=O)O` (configuration not stated), the score [2] is reported as 1.04, the rescue above control [3] is reported as 6.33 and the cytochrome c release ratio [4] is reported as 1.04. For the same compound, the inhibition of aggregation [5] was 57.6%, the glutamate uptake change [6] was 14.1% and the inclusion score [7] was 2. The aggregation suppression score [8] was 1.32.
Work on `C=C(C)[C@H]1CC=C(C(=O)O)CC1` yielded a score [2] of 0.26, a rescue above control [3] of -1.74 and a cytochrome c release ratio [4] of 0.96. For the same compound, the inhibition of aggregation [5] was -3.17%, the glutamate uptake change [6] was -7.46% and the inclusion score [7] was 2. The aggregation suppression score [8] was 0.107 and the luciferase signal [1] was 24 AU (inactive).
`NC(COCc1ccccc1)C(=O)O` (configuration not stated) showed a score [2] of 1.43, a rescue above control [3] of 1.64 and a cytochrome c release ratio [4] of 0.75. The inhibition of aggregation [5] was 85.8%, the glutamate uptake change [6] was 3.63% and the inclusion score [7] was 2. For the same compound, the aggregation suppression score [8] was 1.4.
For `NC(Cc1ccc(F)cc1)C(=O)O` (configuration not stated), the score [2] was 1.23, the rescue above control [3] was 3.95 and the cytochrome c release ratio [4] was 0.78. The inhibition of aggregation [5] was 75%, the glutamate uptake change [6] was 15.5% and the inclusion score [7] was 2. The aggregation suppression score [8] was 1.47 and the luciferase signal [1] was 100 AU (inactive).
`NC[C@H]1O[C@H](O[C@H]2C(O[C@@H]3O[C@H](CO)[C@@H](O)[C@H]3O)[C@@H](O)[C@H](N)C[C@@H]2N)[C@H](N)[C@@H](O)[C@@H]1O` (some centres not stated) showed a score [2] of 1.41, a rescue above control [3] of -3.87 and a cytochrome c release ratio [4] of 0.95. The inhibition of aggregation [5] was 51%, the glutamate uptake change [6] was -16.8% and the inclusion score [7] was 2. The aggregation suppression score [8] was 0.969.
With `CC[C@H](C)C(=O)O[C@H]1CCC=C2C=C[C@H](C)C(CCC3C[C@@H](O)CC(=O)O3)[C@H]21` (some centres not stated) the score [2] was 0.88, the rescue above control [3] was -3.11 and the cytochrome c release ratio [4] was 1.24. The inhibition of aggregation [5] was 31.8%, the glutamate uptake change [6] was 12.1% and the aggregation suppression score [8] was 0.746.
`CC(=O)OCC(=O)[C@@]1(O)[C@H](C)CC2C3CCC4=CC(=O)C=C[C@]4(C)[C@@]3(F)[C@@H](O)C[C@@]21C` (some centres not stated) showed a score [2] of 0.99, a rescue above control [3] of 1.81 and a cytochrome c release ratio [4] of 1.17. For the same compound, the inhibition of aggregation [5] was 69.4%, the glutamate uptake change [6] was 20.3% and the inclusion score [7] was 2. It also gave an aggregation suppression score [8] of 1.32.
